Screening results: PubChem, National Center for Advancing Translational Sciences (NCATS)
Pf growth 48h: P. falciparum growth inhibition at 48 hours (one generation) | P. falciparum luciferase growth in erythrocytes, 48 h | Potency, µM (doses to about 28.7 µM), for inactives: top-dose activity change, negative = inhibition, hits mostly inhibitors | hit rate 5.9% among 310,000 | AID 504832; also: potency is read from the fitted curve at half-maximal effect; % is scaled to controls: 0 for no effect and ±100 for the full control effect
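Growth was read as firefly luciferase luminescence after a 48 h, 37 C, 5% CO2 exposure of compounds to reporter-bearing P. falciparum cultures (0.1% parasitemia, 2% hematocrit final) in Albumax-supplemented RPMI 1640.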
Pf growth 96h: P. falciparum growth inhibition at 96 hour, primary screen for plastid delayed-death inhibitors | hit rate 6.9% among 320,000 | P. falciparum luciferase reporter growth, 96 h | Potency, µM (titrated, usually from 28.7 µM), without a hit: top-dose activity change, negative = inhibition, most hits filed as inhibitors | AID 504834; also: potency is read from the fitted curve at half-maximal effect; % is scaled to controls: 0 for no effect and ±100 for the full control effect
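Parasite growth measured via integrated firefly luciferase reporter in P. falciparum. Infected erythrocytes at 2% hematocrit, 0.05% parasitemia final were treated 96 hours at 37 C under 5% CO2, and luminescence was read.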
CHX counter: affects cycloheximide protein synthesis inhibition readout, counter-screen | AID 2314 | hit rate 12% among 300,000 | cell reporter, cycloheximide protein synthesis inhibition counterscreen | max response, %; in the data active = max response mostly above about 13%, no sharp cut-off; inactive = mostly below about 14%; also: read at 38.3 µM for the half of the compounds with a filed dose; 0% is about no effect
HCV inhibitor: HCV inhibition. Huh7.5.1 HCVcc-Cre infection, luciferase reporter, 44 h. Potency, µM (series often up to 41.8 µM), without a hit: at the highest dose activity change, negative = inhibition, most hits filed as inhibitors. hit rate 3.4% among 340,000; also: potency is read from the fitted curve at half-maximal effect; % is scaled to controls: 0 for no effect and ±100 for the full control effect
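1,000 cells/well; 4 h culture; + compound; + HCVcc-Cre (~0.5 moi); 44 h; luciferase substrate, RT 15 min; read 15 sec.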
Shiga inhibitor: Shiga toxin inhibition | Vero cells, Shiga toxin protein synthesis inhibition reporter | inhibition, % at 38.7 µM | hit rate 9.2% among 290,000; in the data active = inhibition mostly above about 28%, no sharp cut-off; inactive = mostly below about 43%; also: 0% is about no effect
HCMV inh: human cytomegalovirus inhibition | HFF cells, HCMV-luciferase reporter, 72 h; active compounds read low | activity change, negative = inhibition, % at 57.5 µM | hit rate 4.5% among 410,000; in the data active = activity change below about -60%; inconclusive = no clear call, values can overlap the other calls; inactive = above about -39%; also: % is scaled to controls: 0 for no effect and ±100 for the full control effect
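Compounds were evaluated in HFFs infected with an HCMV luciferase reporter virus (MOI 1 PFU/cell). Luciferase in lysates collected 72 h post infection served as the replication measure.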
An asterisk follows results filed as active; u = inconclusive; x = no result given; + = active, no number; [ ] = another dose, or the depositor's remark. The list is not random: actives were taken first. Their share in the collection is about 21%. Unless noted, calls follow the shape of the dose curve; as a rule, active = well fitted inhibition curve with a large enough effect; inconclusive = small, poorly fitted or top-dose-only effect, or another doubt; inactive = no such curve, though single readings can be large or run the other way.

SMILES	Pf growth 48h	Pf growth 96h	CHX counter	HCV inhibitor	Shiga inhibitor	HCMV inh
O=C(O)CC(Sc1ccc(Cl)cc1)C(=O)Nc1ccccc1 (centres undefined)	x	x	x	x	x	-2.2
COc1ccnc(Oc2cccc(C(F)(F)F)c2)c1C(=O)N/C=N/OCc1ccccc1F	u	u	1.3	11.2µM*	-13.7	-11.1
COc1ccc(-c2nnc(C3CCN(C(=O)c4ccccc4F)CC3)o2)cc1	x	x	x	x	x	-104.9*
COc1ccccc1Oc1ccc(N/C=C/C(=O)c2ccco2)cc1	10.4%	17.1%	50.4*	u	99.8*	-20.9
CCOc1ccc(/C=N/NC(=O)C(O)c2ccccc2)c(O)c1 (centres undefined)	-15.2%	-19.6%	7.0	-29.6%	-6.2	9.5
O=[N+]([O-])c1cc([N+](=O)[O-])c2cc3ccccc3nc2c1	u	3.1%	-2.2	u	3.2	40.6
CC(CNC(=O)c1ccc(Cn2c(SCc3ccccc3)nc3cccnc32)cc1)c1ccccc1 (centres undefined)	x	x	x	x	x	-9.0
COc1ccc(CNC(=O)C2CCN(S(=O)(=O)N3CCCC3)CC2)cc1	4.0%	-15.2%	-1.7	-2.9%	0.5	+
Cc1ccc(CC2C(=O)N(c3ccc(C)cc3)C(=O)C2C)cc1 (centres undefined)	34.9%	12.9%	47.4*	-5.7%	80.2*	-3.8
O=C1c2ccccc2-c2nc3ccccc3cc21	159.7%	-4.4%	34.4*	2.5%	69.4*	166.9
COC(CNC(=O)c1ccc2c3c(onc13)-c1ccccc1C2=O)OC	41.8%	7.8%	34.6*	u	75.5*	-21.9
Cc1ccccc1C(=O)Nc1cccc(-c2cn3ccccc3n2)c1	-1.9%	-57.6%[1.15 µM]	20.8*	14.1µM*	41.5	-28.1
CCCCS(=O)(=O)C(=C1Nc2ccccc2N1)S(=O)(=O)CCCC	67.7%	-1.6%	6.2	-11.3%	-2.4	32.2
COc1ccc(N2CC(NC(=O)c3cc4ccccc4o3)CC2=O)cc1OC (centres undefined)	x	x	x	x	x	-13.1
CCOC(=O)Cc1csc(NC(=O)c2ccc(Br)o2)n1	x	u	37.7*	12.3%	35.6*	19.1
CCc1ccccc1NC(=O)CN(C)C(=O)COC(=O)c1ccco1	x	x	x	13.8%	x	6.5
CCCCCOc1ccc(Br)cc1/C(C)=N/NC1=NCCN1	5.22µM*	u	-5.3	6.31µM*	-10.0	-92.1*
CC1(C)CC(=O)C=C(NC2CCCCCC2)C1	u	11.7µM*	-2.3	8.2%	11.1	19.3
COc1cc2c(cc1NC(=O)C(C)OC(=O)c1ccc(S(=O)(=O)Nc3ccccc3Cl)cc1)oc1ccccc12 (centres undefined)	u	5.22µM*	24.1*	u	31.3*	76.8
CCOc1ccccc1C(=O)NCC(=O)OCc1csc(CC(=O)Nc2ccc(C)cc2)n1	-1.4%	34.9%	x	-1.8%	x	1.8
Cc1cc(S(=O)(=O)N2CCCCC2)ccc1OCC(=O)Nc1ccccc1	u	-11.9%	-0.4	u	6.4	9.2
CCCCSC(=O)Nc1ccccc1	4.6%	7.2%	31.5*	15.2%	85.1*	u
Cc1cn2c(=O)cc(COc3ccc(NC(=O)c4cccc(F)c4)cc3)nc2s1	x	x	x	x	x	-6.7
O=C(Nc1nc2ccccc2n1CCN1CCCCC1)C1CCCCC1	u	u	-4.2	-1.4%	-10.3	-16.7
CN(C(=O)C1CCOC1)c1nnc(-c2ccccn2)s1 (centres undefined)	116.2%	13.1µM*	29.7*	-1.9%	85.7*	45.2
SMILES	Pf growth 48h	Pf growth 96h	CHX counter	HCV inhibitor	Shiga inhibitor	HCMV inh
Cc1ccc(Cn2nc(C)c(C(=O)NCC(c3ccc(F)cc3)N3CCOCC3)c2Cl)cc1 (centres undefined)	10.4µM*	u	x	u	x	0.0
Cc1occc1-c1nc(-c2ccccn2)no1	451.5%	202.4%	26.4*	u	67.9*	159.9
O=c1c2cc([N+](=O)[O-])ccc2nc2n1CCCC2	x	439.8%	-1.1	-0.2%	-5.4	-64.5*
COc1ccc(/C=C/C(=O)Nc2ccc(N3CCOCC3)cc2)cc1	-20.5%	33.6%	3.3	-22.7%	8.9	u
Brc1ccc(-c2cnc3n2CCCC3)cc1	u	-6.6%[5.75 µM]	1.1	u	38.8	-21.1
Cc1onc(-c2ccccc2Cl)c1C(=O)Nc1ccccc1C(N)=O	x	u	-2.1	-28.7%	-9.9	-34.7
O=C(CSc1nc2ccccc2s1)N1N=C(c2cccs2)CC1c1ccc(F)cc1 (centres undefined)	-20.2%	u	-7.4	5.0%	-8.5	11.2
Cc1ccc(CNC(=O)CCC2CCCN(C(=O)CCC(F)(F)F)C2)o1 (centres undefined)	-0.8%	8.28µM*	-2.8	4.8%	-2.4	-2.7
COC(=O)c1cc2occc2n1CC(=O)Nc1cccc(SC)c1	x	x	x	x	x	0.2
C/C(=N\NC(=O)Nc1ccccc1)c1ccccc1	53.1%	-28.4%	20.1*	5.9%	32.2	-0.8
COc1ccc(C2C(C(=O)Nc3ccccc3OC)=C(C)Nc3c(C(=O)Nc4ccccc4)cnn32)c(OC)c1 (centres undefined)	x	x	x	x	x	-17.3
CC(C)(C)OC(=O)N1CCC(c2c(C(=O)Nc3ccc4c(c3)OCCO4)cnn2-c2ccc(Cl)cc2)CC1	x	x	x	x	x	0.0
O=C(COc1ccc(C(=S)N2CCCC2)cc1)Nc1ccccc1C(F)(F)F	16.9%	u	-1.5	-18.3%	-11.4	-65.4*
COc1ccc(Nc2nc(Cl)nc(N3CCN(c4ccc(OC)cc4)CC3)n2)cc1	u	11.7µM*	1.4	x	8.3	-33.6
O=C(Nc1nc2ccccc2[nH]1)C1CCCO1 (centres undefined)	79.4%	15.1%	22.9*	-0.6%	40.5	68.6
CCCc1ccc(NS(=O)(=O)c2c(C)oc(C)c2C(=O)OC)cc1	-15.7%	-14.0%	-1.1	u	-3.6	13.4
Fc1ccccc1/C=C/c1ccc2ccccc2n1	33.1%	u	50.7	-14.5%	72.0*	-10.3
CC(=O)N1Cc2ccccc2CC1C(=O)N1CCN(c2ccccc2)CC1 (centres undefined)	10.0%	u	-7.6	14.1%	23.1	u
Cc1ccc(Cl)cc1N1CCN(C(=O)c2cn(C)c3ccc(S(=O)(=O)N4CCCCC4)cc3c2=O)CC1	x	x	x	x	x	0.5
Cc1ccc(NC(=O)CN2C(=O)C(c3ccc(C)cc3)=NC23CCCCCC3)cc1	x	x	x	x	x	-19.7
Cc1ccccc1-n1nc2c(c1NC(=O)c1c(-c3ccccc3Cl)noc1C)CSC2	11.7µM*	u	-9.1	-7.8%	-6.3	4.6
O=C(Cc1ccc2c(c1)OCCO2)Nc1cccc(S(=O)(=O)N2CCOCC2)c1	-22.5%	17.9%	x	18.1%	x	0.0
COc1cc(OC)cc(C2=NC3(CCC(C)CC3)NC2=S)c1 (centres undefined)	10.4µM*	-6.9%	-3.8	u	52.6	0.0
